# Screens: PubChem, several laboratories
# FGF22 binding = shifts melting point of recombinant human FGF22 | AID 651658 | 340,000 compounds, 1.5% hits | activity (Tm shift, normalised), % at 9.99 µM | recombinant FGF22 thermal shift, SYPRO orange fluorescence; percent of sucrose octasulfate shift, DMSO zero | Q9HCT0;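 active means mean Tm shift, scaled 0 neutral to 100 positive control, at about 1.3% or above, every replicate too, limit read from the data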
# ADAM10 inh = inhibits human ADAM10 | O14672 | recombinant ADAM10, EDANS/DABCYL FRET peptide cleavage, 3 h | inhibition, % at 7 µM | 370,000 compounds, 0.62% hits;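 active means inhibition above a per-campaign cutoff equal to the mean of compounds falling between control-based bounds plus 3 SD, cut at about 20% in these data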;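 further: 0% = DMSO wells while the 100% control is not disclosed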
# Target sequence (O14672 214-748 limits assumed): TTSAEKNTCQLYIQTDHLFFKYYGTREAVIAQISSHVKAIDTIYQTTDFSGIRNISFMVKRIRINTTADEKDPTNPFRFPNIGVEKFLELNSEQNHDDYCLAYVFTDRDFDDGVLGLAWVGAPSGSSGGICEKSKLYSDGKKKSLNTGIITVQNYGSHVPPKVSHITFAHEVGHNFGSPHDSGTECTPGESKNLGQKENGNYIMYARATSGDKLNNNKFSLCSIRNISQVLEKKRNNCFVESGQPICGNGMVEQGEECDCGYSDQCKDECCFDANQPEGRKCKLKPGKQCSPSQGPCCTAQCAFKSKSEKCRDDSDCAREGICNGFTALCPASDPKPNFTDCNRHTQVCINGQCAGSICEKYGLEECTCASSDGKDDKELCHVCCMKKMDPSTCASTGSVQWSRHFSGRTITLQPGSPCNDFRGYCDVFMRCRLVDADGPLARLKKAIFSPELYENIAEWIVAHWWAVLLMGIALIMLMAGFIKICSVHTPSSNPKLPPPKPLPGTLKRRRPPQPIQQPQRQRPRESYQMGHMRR
# KLK7 zymogen act = activators of human kallikrein-7 zymogen | P49862 | purified proKLK7, EDANS-DABCYL substrate fluorescence; 100% is mature enzyme control, 0% vehicle | activation, % at 7 µM | 370,000 compounds, 0.9% hits | AID 652039;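 active means activation above the mean of all tested compounds plus 3 SD, computed per campaign excluding outliers beyond control limits, cut at about 13% in these data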
# ADAM17 inh = ADAM17 inhibition, QFRET primary screen; recombinant ADAM17, EDANS/DABCYL FRET peptide cleavage; inhibition, % at 6.95 µM; 370,000 compounds, 0.83% hits;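 active means inhibition above the mean of compounds lying between control limits plus 3 SD, set per campaign, cut at about 8.5% in these data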;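 further: 0% = DMSO-only wells as the low control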
# rRNA inh HTS = inhibits bacterial ribosomal RNA function over humanized ribosomes; E. coli WT GFP vs humanized-ribosome RFP mutants, fluorescence, 24 h; hits give low values; DMSO median 0, no signal -100; GFP signal change (wild-type ribosome), % (concentration not given with the values); 350,000 compounds, 1.6% hits;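 active means significant combined selectivity score with lowered wild-type GFP, culture density cut under 30%, mutant RFP and density less affected; inactive means any of these conditions unmet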
# KLK7 act conf = proKLK7 activation, confirmation. activation, % at 7 µM. purified proKLK7, EDANS-DABCYL substrate fluorescence; scaled: vehicle 0, mature enzyme 100. shares compounds with KLK7 zymogen act. 3,200 compounds, 68% hits;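 active means activation, as change over the incubation, above the mean of all tested compounds plus 3 SD, cut at about 13% in these data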
# EDANS-DABCYL int = fluorescence interference counter-screen for KLK7 activators; shares compounds with KLK7 zymogen act; EDANS-DABCYL substrate fluorescence interference, no enzyme, 4 h; solvent 0%, active enzyme control 100%; activation, % at 7 µM; 3,200 compounds, 80% hits;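 active means activation above the all-compound mean plus 3 SD, ignoring values outside control-based bounds, cut at about 4.8% in these data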;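 further: value is the 4 h activation minus the activation read at time zero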
# K7 EDANS ctr = EDANS fluorescence interference in dose response, no enzyme; shares compounds with KLK7 zymogen act; EDANS-DABCYL peptide fluorescence interference; EC50, µM; 250 compounds, 20% hits;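 active means compounds that raise the fluorescence signal in this interference counterscreen, with EC50 at or below 10 µM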;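 further: intact quenched peptide substrate alone read at 355 nm excitation and 520 nm emission; signal is fluorescence gain from T0 to T4 after four hours at room temperature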
# An asterisk follows results filed as active; i = inactive; x = no result given. Compounds with a hit are over-represented: about 3.8% of the library has one in this group of screens.
SMILES,FGF22 binding,ADAM10 inh,KLK7 zymogen act,ADAM17 inh,rRNA inh HTS,KLK7 act conf,EDANS-DABCYL int,others
COCCCNC(=O)c1ccc2nc3ccccc3c(=O)n2c1,x,i,30.8*,-447.0,x,60.0*,67.9*,
CC(=O)N(C)C[C@H]1Oc2cc(C#CCC(C)C)ccc2S(=O)(=O)N([C@H](C)CO)C[C@@H]1C,0,x,x,x,-2,x,x,
CC(C)c1ccc(S(=O)(=O)Nc2ccc(-n3cnnn3)cc2)cc1,0,8,0,-1,-25,x,x,
COCCN(C(=O)c1ccc(-c2ccc(Cl)cc2)o1)c1c(N)n(Cc2ccccc2)c(=O)[nH]c1=O,0,-21,39*,-3,8,29*,30*,
O=C(C[C@H]1CC[C@H](NC(=O)NC2CCCC2)[C@@H](CO)O1)NCc1ccc(F)cc1,0,x,x,x,-8,x,x,
C[C@@H]1CN([C@@H](C)CO)C(=O)c2cc(NC(=O)Nc3cccc4ccccc34)ccc2O[C@@H](C)CCCCO[C@H]1CN(C)Cc1ccc2c(c1)OCO2,-1,x,x,x,-4,x,x,
CC(C)(C)OC(=O)N1CCCC(C(=O)Nc2cccc(C(=O)NCCc3ccccc3)c2)C1 (stereo unspecified),0,4,0,-2,-29,x,x,
Nc1ccc2nc(-c3ccc(N)c(Cl)c3)[nH]c2c1,x,i,77.3*,i,x,67.6*,71.7*,
COC(=O)C[C@H]1CC[C@@H]2[C@@H](COc3ccc(NC(=O)c4cccc(Cl)c4)cc3C(=O)N2C)O1,0,x,x,x,-7,x,x,
O=C(C[C@H]1C[C@@H]2c3cc(NC(=O)NC4CCCCC4)ccc3O[C@@H]2[C@H](CO)O1)NCc1ccccn1,0,x,x,x,-1,x,x,
CC(C)C[C@H]1CNC(=S)N1C[C@H]1CCCN1C[C@H](Cc1ccc(O)cc1)N1C[C@H](Cc2ccc(O)cc2)N(CCc2ccccc2)C1=S,0,17,-1,8,2,x,x,
C[C@@H]1CN([C@H](C)CO)C(=O)c2cc(NC(=O)Cc3ccccc3)ccc2O[C@@H](C)CCCCO[C@H]1CN(C)Cc1ccc2c(c1)OCO2,0,x,x,x,-1,x,x,
C[C@@H]1CCCCO[C@H](CN(C)C(=O)NC2CCCCC2)[C@H](C)CN([C@H](C)CO)C(=O)c2cc(NS(C)(=O)=O)ccc2O1,0,x,x,x,-4,x,x,
Cc1cc(=O)oc2c(CN3CC(C)OC(C)C3)c(O)c(Cl)cc12 (stereo unspecified),0,i,149*,i,18,67*,74*,
O=C(C[C@H]1C[C@@H]2c3cc(NC(=O)c4cccnc4)ccc3O[C@@H]2[C@H](CO)O1)NCc1cccc(F)c1,0,x,x,x,3,x,x,
Cc1ccc(S(=O)(=O)NN2C(=O)c3ccccc3NC2C)cc1 (stereo unspecified),0,i,39*,-194,-11,11,11*,
COc1cc(N/C(N)=N/c2nc(C)cc(C)n2)cc(OC)c1,0,-21,14*,-10,10,0,0,
COc1ccc(-c2cn3cc(C(=O)NN)ccc3n2)cc1,0,-490,40*,-168,-11,8,10.0*,
O=C(O)CN1C(=O)/C(=C/c2ccc(N3CCCCC3)o2)SC1=S,0,-11,-3,-10,14,x,x,
CC(C)NC(=O)Nc1cccc2c1O[C@H](CN(C)C(=O)OC(C)(C)C)[C@H](C)CN(C)C2=O,x,x,x,x,1,x,x,
CCCNC(=O)Nc1ccc2c(c1)C(=O)N(C)[C@H]1CC[C@H](CC(=O)Nc3ccccc3F)O[C@@H]1CO2,0,x,x,x,-1,x,x,
C[C@@H]1CN(C)C(=O)c2cc(N(C)C)ccc2O[C@H]1CN(C)S(C)(=O)=O,x,x,x,x,-1,x,x,
Cn1c(N)nc2nc(CCc3ccccc3)c(=O)[nH]c2c1=O,0,i,13*,-337,7,34*,30*,
Cc1ccc(CNC(=O)C(=O)NCC2OCCN2S(=O)(=O)c2ccc(Br)cc2)cc1 (stereo unspecified),0,6,1,6,-3,x,x,
CC1Nc2ccccc2C(=O)N1NS(=O)(=O)c1ccccc1 (stereo unspecified),0,-179,21*,-61,2,4,4.5*,
SMILES,FGF22 binding,ADAM10 inh,KLK7 zymogen act,ADAM17 inh,rRNA inh HTS,KLK7 act conf,EDANS-DABCYL int,others
COc1ccc2c3c(n(C)c2c1)[C@@H](CO)N(Cc1ccncc1)CC31CCN(C(=O)C2CCCCC2)CC1,0,x,x,x,0,x,x,
O=C1c2ccccc2NC(c2ccccc2F)N1NS(=O)(=O)c1ccccc1 (stereo unspecified),0,-313,19*,-117,2,6,6.8*,
CCc1cc(=O)oc2c(CN3CCN(C)CC3)c(O)ccc12,41,i,38*,i,8,72*,71*,
CCOC(=O)N1CCC2(CC1)NC(=O)c1ccccc1N2,0,i,21*,-452,20,30*,24*,K7 EDANS ctr=>69
COc1ccc(C2c3[nH]c4ccccc4c3C[C@H]3C(=O)N(C4CCN(Cc5ccccc5)CC4)CC(=O)N23)c(OC)c1 (stereo partly specified),0,16,0,5,-9,x,x,
CCSc1ccc([C@@H]2[C@@H]3C(=O)N(CC)C(=O)[C@@H]3[C@]3(C(=O)OC)CCCCN23)cc1OC,0,6,0,-2,0,x,x,
Cc1ccc(S(=O)(=O)NN2C(=O)c3ccccc3NC2c2ccccn2)cc1 (stereo unspecified),0,-416,20*,-167,-2,6,4.4*,
CCCCc1cc(=O)oc2cc(C)cc(OCC(=O)N3CCC(C(=O)O)CC3)c12,0,i,17*,-211,17,25*,18*,K7 EDANS ctr=>70
CCc1cc(=O)oc2c(CNCc3c(F)cccc3Cl)c(O)ccc12,0,i,30*,i,-18,41*,57*,
COc1cc(OC)c2c(C)cc(=O)oc2c1,x,i,32.4*,i,x,37.7*,48.0*,
COc1cccc(NC(=O)N2C[C@@H](O)COC[C@H]3O[C@@H](CC(=O)NCc4ccccc4F)CC[C@@H]32)c1,0,x,x,x,-4,x,x,
N#C/C(=C(/O)CCCl)c1ccccn1,x,i,208.6*,i,x,389.0*,395.1*,
C[C@H](CO)N1C[C@H](C)[C@@H](CN(C)Cc2ccc(Cl)c(Cl)c2)OCCCC[C@H](C)Oc2ccc(NS(=O)(=O)c3ccc(Cl)cc3)cc2C1=O,1,x,x,x,-7,x,x,
COc1ccc(NC(=O)N(C)C[C@@H]2OCCCC[C@@H](C)Oc3ccc(NS(=O)(=O)c4ccccc4)cc3C(=O)N([C@H](C)CO)C[C@H]2C)cc1,-1,x,x,x,0,x,x,
COc1ccc(NC(=O)Nc2ccc3c(c2)C(=O)N(C)C[C@@H](OC)[C@H](C)CN[C@H](C)CO3)cc1,x,x,x,x,-2,x,x,
Cc1cc2oc(=O)cc(CN3CCCC3)c2cc1Cl,0,-36,-2,-6,-2,x,x,
